{"source": "PubChem BioAssay (NCI)", "note": "About 83,000 compounds went through this panel and 20% of them were active in at least one assay; those are over-represented in the sample as a whole.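 Method: cells in 96-well plates; compound added at one concentration; 48 h incubation; percent growth measured; values under 10 scored active.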 Activity calls are given as the source filed them.", "data": [{"tested_on": "SN12C renal", "assay": "NCI-60 one-dose screen, 48 h (100 = growth as untreated, 0 = no growth, -100 = all killed)", "details": "10 µM", "values": [{"smiles": "COc1cc2cc(C(=O)N3C[C@@H](CCl)c4c3cc(OC(=O)N3CCN(C)[C@@H]5CSSC[C@H]53)c3ccccc43)[nH]c2c(OC)c1OC", "growth": "-62.1% (active)"}, {"smiles": "CC1=C(CCC=O)C2=C(C)C3(CC3)[C@@](C)(O)C(=O)C2=C1", "growth": "-82.3% (active)"}, {"smiles": "COC(=O)C[C@](O)(CCC(C)C)C(=O)O[C@@H]1C(OC)=C[C@]23CCCN2CCc2cc4c(cc2[C@H]13)OCO4", "growth": "-26.7% (active)"}, {"smiles": "O=C(/C=C/c1ccc(Cl)cc1)c1nc2ccccc2n1Cc1ccc(F)cc1", "growth": "19.7% (inactive)"}, {"smiles": "CC[C@]12C=CCN3CC[C@@]4(c5ccc(OC)cc5N(C)[C@H]4[C@@](O)(C(=O)OC)[C@@H]1OC(=O)CCC[P+](C1CCCCC1)(C1CCCCC1)C1CCCCC1)[C@@H]32", "growth": "-40.5% (active)"}, {"smiles": "CC1=C2C(=C[C@@](C)(COP(=O)(Oc3ccccc3)Oc3ccccc3)[C@@H]2O)C(=O)[C@@](C)(O)C12CC2", "growth": "-76.3% (active)"}, {"smiles": "CC(=O)Oc1ccccc1C(=O)NC([Se])=NC1CCCCC1", "growth": "-42.7% (active)"}, {"smiles": "CCOP(=O)(CC(F)(F)C(F)(F)F)OCC", "growth": "62.1% (inactive)"}, {"smiles": "CC(C)C[C@H](NC(=O)CNC(=O)C[C@H]1O[C@@H]2OC3(C)CC[C@H]4[C@H](C)CC[C@@H]([C@H]1C)[C@@]24OO3)B(O)O", "growth": "-53.1% (active)"}, {"smiles": "C[C@H]1[C@@H](Oc2ccc(-c3cn(-c4ccnc5cc(Cl)ccc45)nn3)cc2)O[C@@H]2OC3(C)CC[C@H]4[C@H](C)CC[C@@H]1[C@@]24OO3", "growth": "24.3% (inactive)"}, {"smiles": "C[C@H]1[C@H](OC(=O)CCC(=O)N(CCCc2cn(-c3ccc([N+](=O)[O-])cc3)nn2)CCNc2ccnc3cc(Cl)ccc23)O[C@@H]2OC3(C)CC[C@H]4[C@H](C)CC[C@@H]1[C@@]24OO3", "growth": "54.9% (inactive)"}]}]}
